Measurements published in publication PMC4336329 (PLoS ONE, 2015).
Out of some 310,000 compounds screened, about 14,000 (4.5%) showed an effect of 50% or more. Effects have a minus sign here. Only a selection was taken, and strong results are over-represented in it overall.

Each molecule was assayed against human ether-à-go-go-related gene (hERG) potassium channel (human, UniProt Q12809) (assay: primary screen, population patch clamp on CHO cells stably expressing hERG; higher = less effect of the substance).
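Further: peak tail current of the secondary pulse compared with the same well before compound.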

Chain of human ether-à-go-go-related gene (hERG) potassium channel (Q12809 whole entry, looked up): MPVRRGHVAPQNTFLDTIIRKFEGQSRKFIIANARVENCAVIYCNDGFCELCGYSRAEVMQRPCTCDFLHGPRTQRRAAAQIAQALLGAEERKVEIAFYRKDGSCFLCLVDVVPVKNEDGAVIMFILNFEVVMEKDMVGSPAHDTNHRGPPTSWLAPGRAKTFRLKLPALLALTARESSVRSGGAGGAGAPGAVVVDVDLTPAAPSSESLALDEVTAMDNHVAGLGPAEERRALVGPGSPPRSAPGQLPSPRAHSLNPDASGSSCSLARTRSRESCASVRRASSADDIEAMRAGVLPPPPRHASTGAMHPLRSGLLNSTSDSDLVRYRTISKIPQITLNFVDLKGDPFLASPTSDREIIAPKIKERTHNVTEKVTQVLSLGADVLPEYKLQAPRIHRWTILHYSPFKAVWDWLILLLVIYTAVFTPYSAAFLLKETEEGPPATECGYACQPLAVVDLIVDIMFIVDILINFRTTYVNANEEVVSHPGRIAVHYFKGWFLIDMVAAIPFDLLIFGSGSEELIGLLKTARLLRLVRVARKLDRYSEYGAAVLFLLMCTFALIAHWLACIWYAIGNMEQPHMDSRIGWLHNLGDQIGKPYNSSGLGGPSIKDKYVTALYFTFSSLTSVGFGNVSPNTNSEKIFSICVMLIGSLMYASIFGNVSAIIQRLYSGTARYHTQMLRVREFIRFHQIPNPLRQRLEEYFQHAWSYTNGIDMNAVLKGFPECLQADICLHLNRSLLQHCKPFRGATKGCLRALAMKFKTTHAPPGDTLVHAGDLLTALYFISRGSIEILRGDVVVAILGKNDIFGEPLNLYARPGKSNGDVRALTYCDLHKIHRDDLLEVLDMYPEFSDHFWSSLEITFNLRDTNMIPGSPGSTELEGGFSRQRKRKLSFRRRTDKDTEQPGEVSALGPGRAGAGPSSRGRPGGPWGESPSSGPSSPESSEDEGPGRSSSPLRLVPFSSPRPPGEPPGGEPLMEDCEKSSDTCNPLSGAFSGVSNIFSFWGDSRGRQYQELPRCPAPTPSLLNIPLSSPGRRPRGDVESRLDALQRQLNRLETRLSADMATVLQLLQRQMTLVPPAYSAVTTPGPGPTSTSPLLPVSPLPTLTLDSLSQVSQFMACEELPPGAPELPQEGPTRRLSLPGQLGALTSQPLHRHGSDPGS

Structure (SMILES) | hERG current change (%, negative = inhibition) at 10uM
c1ccc2c(c1)nnn2-c1ncnc2sc3c(c12)CCCC3 | -12.2%
CCN(CC)CCn1c(NC(=O)c2ccc(C)cc2)nc2ccccc21 | -63.2%
CCOC(=O)c1cnc2ccc(OCC)cc2c1NCCCN1CCOCC1.Cl | -75.6%
COc1ccc(Cc2nnc(SCC(=O)Nc3ccc(N4CCOCC4)cc3)n2C)cc1 | 8.93%
O=C(NNC(=S)NC(=O)c1cccs1)c1ccc(NC(=O)c2ccccc2)cc1 | 13.7%
S=C(NCCSCc1c(Cl)cccc1Cl)Nc1ccccc1 | -3.31%
COc1cccc(-c2cc(C(=O)N/N=C/c3ccco3)c3ccccc3n2)c1 | -2.76%
Cc1nc(N2CCNCC2)c2c3c(sc2n1)CCCC3 | -2.23%
CCOC(=O)C1CCN(CC(O)COc2ccc(C(=O)CC)cc2)CC1.Cl (stereo not drawn) | -68.5%
CCOC(=O)c1[nH]c2ccc(OC)cc2c1NC(=O)CCN1CCN(Cc2ccccc2)CC1 | -57.1%
CCC1CCCCN1C(=O)CSc1nnc(CNC(=O)COc2ccc(Cl)cc2)o1 (stereo not drawn) | -32.5%
O=C(Nc1ccccc1)NN(C(=O)CCl)c1ccccc1 | 6.85%
O=C(CCOc1ccccc1)OCC(=O)c1cc2ccccc2o1 | -10.3%
CCCc1ccc2oc(C(=O)N(Cc3ccncc3)CC3CCCO3)c(C)c2c1 (stereo not drawn) | -71.6%
COC(=O)c1c(C(=O)OC)c2cc(C)ccn2c1Cl | -24.9%
CN(C)CCCNC(=O)c1cc2c3ccccc3n(C)c2s1 | -40.1%
CNc1nc(N(C)C)nc(N(C)C)n1 | -7.71%
COc1ccc(NC(=S)NCc2ccc3c(c2)cc(C)n3C)cc1 | 5.5%
Cc1oc(-c2cccc(Cl)c2)nc1CS(=O)(=O)CC(=O)NCc1ccco1 | -28.2%
COc1ccc(N2CCN(C(=O)COC(=O)CNC(=O)c3cccc(OC(F)F)c3)CC2)cc1 | -43.7%
O=C(COc1ccc(Cl)cc1)NC1CCSC1=O (stereo not drawn) | -16.8%
COc1ccc(C2NC(c3ccc(OC)cc3)C([N+](=O)[O-])C(C)(C)C2[N+](=O)[O-])cc1 (stereo not drawn) | 41.2%
Cc1cccc(Nc2cc(C)nc3ccccc23)c1.Cl | -65.4%

Structure (SMILES) | hERG current change (%, negative = inhibition) at 10uM
COC(=O)c1ccc([C@H](NC(=O)c2ccco2)[C@]2(C)C[C@H]2C2CCCCC2)cc1 | 9.14%
CC1CC1C(=O)OCC(=O)NC(=O)c1ccccc1 (stereo not drawn) | 6.93%
Cc1ccc(CN2CCN(Cc3cccc(C)n3)CC2CCO)cc1 (stereo not drawn) | -40.2%
CCn1c(CC(=O)Nc2ccccc2F)nnc1SCC(=O)Nc1nnc(C)s1 | -22.2%
CCC(=O)NCCCc1nc(-c2ccccc2)no1 | 5.95%
Cc1ccc(-n2c(SCC(=O)Nc3ccc(N4CCOCC4)cc3)nc3ccccc3c2=O)cc1 | 6.08%
O=C(COC(=O)c1ccccc1C(=O)c1ccc(Cl)cc1)NCCc1ccccc1 | -18.7%
O=S(=O)(Nc1ncccn1)c1ccc(NS(=O)(=O)c2cc(Cl)ccc2Cl)cc1 | 31.6%
Cl.O=C1c2cccc3cccc(c23)C(=O)N1CCN1CCN(CC(O)COCc2ccc(Cl)cc2)CC1 (stereo not drawn) | -72.5%
O=C(COc1ccc(Cl)cc1)Nc1ccc(N2CCN(C(=O)c3ccco3)CC2)cc1 | -21.1%
CCCc1ccc(OCc2ccc(C(=O)N3CCN(c4ccccn4)CC3)o2)c(OC)c1 | -56.5%
COc1ccc(OC)c(NC(=S)N2CCN(C/C=C/c3ccccc3)CC2)c1 | -33%
COc1ccc(NC(=O)C(CCSC)N2C(=O)c3ccccc3C2=O)cc1 (stereo not drawn) | -10.3%
Cc1cc(=O)[nH]c(SCc2cccc3cccnc23)n1 | 13.3%
COCC(C)OC(=O)/C(C#N)=C\c1coc2ccc(C)cc2c1=O (stereo not drawn) | -20.9%
CCCN1C(=O)CC(C(=O)OC)=C1C | 12.9%
Cc1cccc(NC(=O)C2CCN(C(=O)c3ccc(F)cc3)CC2)n1 | -0.274%
CC1CCN(c2ccc3c(c2)S(=O)(=O)c2ccccc2C3=O)CC1 | 7.82%
COc1ccc(CCNCc2c(OC)ccc3ccccc23)cc1OC.Cl | -44.6%
NC(=O)c1ccccc1OCC(=O)N1CCCc2ccccc21 | 14.5%
O=C(COC(=O)c1cc(S(=O)(=O)NCc2ccccc2)ccc1O)c1cc2ccccc2o1 | 11.9%
COc1ccc(-c2cc(=O)oc3c(C)c(OCC(=O)NCCCn4ccnc4)ccc23)cc1 | -63.8%
